Test results published in the supplement of paper PMC4723716.
± gives the uncertainty stated by the source. Whole data set: some 9,900 compounds, median “viability index relative to DMSO control” near 1, cut for the lowest 2% near 0.85. For the sample, the lowest values were picked, then their nearest neighbours and some compounds at random.

System: Plasmodium falciparum NF54 stage V gametocytes
Assay: viability index relative to DMSO control (fraction); higher = less gametocyte killing
Conditions: 2.5 µM, incubation time: 72 h
Procedure, shortened: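 P. falciparum NF54 stage V gametocytes in serum-free screening medium (0.75% gametocytemia, 1.25% hematocrit, 10 µl) were incubated with compound at 2.5 µM in 1,536-well plates for 72 hr at 37°C under low oxygen. Then 3 µl of 2.5 µM MitoTracker Red CMXRos plus 0.13% saponin was added for one to two hours. One field per well was imaged, 20–70 µm2 red particles were counted, and the viability index was the count divided by the plate mean of DMSO wells.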

[1] = library set: Broad Institute DOS
[2] = library set: Broad Institute Blood Stage

Compound | viability index [1] | viability index [2]
O=C(c1cnccn1)N1CC(=O)N2[C@@H](CO)[C@H](c3ccc(-c4cccc(F)c4)cc3)[C@@H]2C1 | 1 ± 0.049 | 
C[C@@H]1CN([C@H](C)CO)C(=O)c2cc(C#Cc3ccccc3)cnc2O[C@@H]1CN(C)C(=O)c1ccccc1 | 0.966 ± 0.057 | 
CN(C)CC(=O)N1[C@H](C#N)[C@H](c2ccc(C#CC3CCCCC3)cc2)[C@@H]1CO | 0.981 ± 0.11 | 
O=C(C[C@@H]1CC[C@@H]2[C@H](COC[C@@H](O)CN2C(=O)Nc2cccc(F)c2)O1)NCCCN1CCOCC1 | 1.12 ± 0.081 | 
CN1c2ccc(-c3ccc(F)cc3)cc2[C@@H]2[C@@H](CCN2C(=O)Cc2cccnc2)[C@@H]1CO | 1.09 ± 0.061 | 
COc1ccc(CN(C)C[C@@H]2Oc3ccc(NC(=O)Nc4ccc5c(c4)OCO5)cc3CC(=O)N([C@H](C)CO)C[C@@H]2C)cc1 | 0.983 ± 0.077 | 
C/C=C/c1ccc([C@H]2[C@@H](CO)N3C(=O)CN(S(=O)(=O)c4ccccc4)C[C@H]23)cc1 | 0.975 ± 0.12 | 
COc1ccc(-c2ccc([C@H]3[C@@H]4CN(S(=O)(=O)c5ccccc5C)C[C@H]3N4)cc2)cc1 | 0.916 ± 0.068 | 
C[C@@H]1CN([C@@H](C)CO)C(=O)c2c(c3ccccc3n2C)-c2ccccc2CO[C@H]1CN(C)C(=O)Nc1ccccc1C(F)(F)F | 0.805 ± 0.084 | 
CO[C@H]1CC[C@@H]2CCOc3c(C#N)cccc3C(=O)N(C)C[C@H](OC)[C@@H](C)C(=O)N(C)C[C@@H]1O2 | 1.01 ± 0.033 | 
COc1ccc2c3c([nH]c2c1)[C@H](CO)N(C[C@]31CN(CC2CC2)C1)C(=O)CN(C)C | 1.07 ± 0.032 | 
Cc1cc(C(=O)Nc2ccc3c(c2)C(=O)N(C)[C@H]2CC[C@H](CC(=O)O)O[C@@H]2CO3)no1 | 0.927 ± 0.12 | 
CCc1csc(N2[C@H](CO)[C@H](c3ccccc3)[C@@H]2CN(C)C(=O)C2CCC2)n1 | 1.03 ± 0.059 | 
N#Cc1ccc(-c2ccc([C@@H]3[C@@H]4CN(S(=O)(=O)Cc5ccccc5)C[C@H]3N4)cc2)cc1 | 0.976 ± 0.037 | 
C[C@H]1CN([C@@H](C)CO)C(=O)c2cc(NS(=O)(=O)c3cn(C)cn3)ccc2O[C@@H]1CN(C)C(=O)Nc1cccc2ccccc12 | 0.954 ± 0.24 | 
Cc1ccccc1-c1ccc2c(c1)O[C@@H](CN(C)C(=O)Nc1ccc(C(F)(F)F)cc1)[C@H](C)CN([C@@H](C)CO)S2(=O)=O | 1.09 ± 0.078 | 
Cc1noc(C)c1S(=O)(=O)N(C)C[C@H]1OCc2cn(nn2)CCCC(=O)N([C@H](C)CO)C[C@@H]1C | 0.952 ± 0.014 | 
C[C@H](CO)N1C[C@H](C)[C@H](CN(C)Cc2ccc(-c3ccccc3)cc2)Oc2c(NS(C)(=O)=O)cccc2C1=O | 0.827 ± 0.011 | 
CCCC#Cc1cnc2c(c1)C(=O)N([C@@H](C)CO)C[C@@H](C)[C@@H](CN(C)C(=O)Nc1cc(F)ccc1F)O2 | 1.02 ± 0.012 | 
CCS(=O)(=O)N1CC[C@@]2(CC1)CN([C@H](CO)c1[nH]c3cc(OC)ccc3c21)S(=O)(=O)c1ccc(C)cc1 | 1 ± 0.046 | 
O=C1CNC[C@@H]2[C@H](c3ccc(C#CC4CCCCC4)cc3)[C@@H](CO)N12 | 1.06 ± 0.067 | 
O=S(=O)(c1ccc(F)cc1)N1C[C@@H]2N[C@H](C1)[C@@H]2c1ccc(/C=C/c2ccccc2)cc1 | 0.78 ± 0.029 | 

Compound | viability index [1] | viability index [2]
N#C[C@H]1[C@@H](c2ccccc2-c2ccc(F)cc2)[C@@H](CO)N1C(=O)Cc1cccnc1 | 1.15 ± 0.046 | 
O=C(NC[C@H]1[C@H](c2ccccc2)[C@@H](CO)N1Cc1ccccn1)C1CCCC1 | 0.9562 ± 0.0077 | 
C[C@H](CO)N1C[C@H](C)[C@H](CN(C)Cc2cccc3c2OCCCO3)OCc2ccccc2-c2ccccc2C1=O | 1.04 ± 0.039 | 
CO[C@H](CN(C)C(=O)c1cnccn1)[C@H](C)CN([C@H](C)CO)S(=O)(=O)c1ccccc1 | 0.948 ± 0.067 | 
COc1ccc(C#Cc2ccc3c(c2)O[C@@H](CN(C)C(=O)Nc2cccc(OC)c2)[C@@H](C)CN([C@@H](C)CO)S3(=O)=O)cc1 |  | 0.612 ± 0.071
C[C@@H]1CN([C@@H](C)CO)C(=O)c2ccccc2-c2ccccc2CO[C@@H]1CN(C)Cc1ccccc1C(F)(F)F | 0.8276 ± 0.0015 | 
C[C@@H]1CN([C@H](C)CO)C(=O)Cc2cc(NC(=O)c3ccncc3)ccc2O[C@H]1CN(C)C(=O)Nc1ccc(F)cc1 | 0.944 ± 0.12 | 
COCC(=O)N1CC(=O)N2[C@H](CO)[C@H](c3ccc(C#CC4CC4)cc3)[C@H]2C1 | 1.11 ± 0.027 | 
CC(C)NC(=O)N1Cc2cc(C(=O)NC3Cc4ccccc4C3)nc(-c3cccc(-c4cccnc4)c3)c2[C@@H]1CCO | 0.97 ± 0.052 | 
COc1ccc2c3c([nH]c2c1)[C@H](CO)N(Cc1ccc(Cl)cc1)C[C@]31CN(C1)S(C)(=O)=O | 0.931 ± 0.066 | 
CC(=O)N1[C@H](CO)[C@@H](c2ccccc2)C12CN(Cc1ccc(Cl)cc1)C2 | 1.06 ± 0.056 | 
N#Cc1cccc(-c2ccc([C@H]3[C@@H]4CN(C(=O)c5ccc6c(c5)OCO6)C[C@H]3N4)cc2)c1 | 1.09 ± 0.072 | 
CN1C(=O)c2cc(NC(=O)c3cnccn3)ccc2OC[C@H]2O[C@H](CC(=O)NCC3CCCCC3)CC[C@@H]21 | 0.959 ± 0.028 | 
C[C@H](CO)N1C[C@H](C)[C@H](CN(C)C(=O)Nc2ccc3c(c2)OCO3)Oc2c(NC(=O)c3nc4ccccc4s3)cccc2C1=O | 0.987 ± 0.021 | 
CC(C)(C)S(=O)N1Cc2cc(C(=O)NCc3ccc(Oc4ccccc4)cc3)nc(-c3cccc(-c4cccc(F)c4)c3)c2[C@@H]1CCO (some centres not stated) | 1.02 ± 0.034 | 
O=C(C[C@H]1C[C@H]2c3cc(NS(=O)(=O)c4ccc(F)cc4)ccc3O[C@H]2[C@H](CO)O1)N1CCc2ccccc2C1 | 0.861 ± 0.059 | 
Cc1ccc(S(=O)(=O)N(C)C[C@@H]2OCc3ccccc3-c3c(n(C)c4ccccc34)C(=O)N([C@@H](C)CO)C[C@@H]2C)cc1 |  | 0.728 ± 0.062
CO[C@@H]1CN(C)C(=O)c2ccc(NC(=O)NC(C)C)cc2OC[C@@H](C)N(Cc2ccc(-c3ccccn3)cc2)C[C@H]1C | 1.03 ± 0.023 | 
CO[C@H](CN(C)S(=O)(=O)c1ccc(C)cc1)[C@H](C)CN(C(=O)Nc1ccccc1F)[C@@H](C)CO | 0.986 ± 0.025 | 
CO[C@@H]1CN(C)C(=O)c2cc(NS(C)(=O)=O)ccc2OC[C@@H](C)N(C(=O)C2CCOCC2)C[C@@H]1C | 1.17 ± 0.07 | 
CC(C)C#Cc1ccc([C@H]2[C@H](CO)N3C(=O)CN(C(=O)Cc4ccccc4)C[C@@H]23)cc1 | 1.08 ± 0.08 | 
COc1ccc(S(=O)(=O)N(C)C[C@H]2OCCCC[C@H](C)Oc3ccc(NC(=O)Cc4ccccc4)cc3C(=O)N([C@H](C)CO)C[C@H]2C)cc1 | 0.9061 ± 0.001 | 

Compound | viability index [1] | viability index [2]
C[C@H]1CN([C@@H](C)CO)C(=O)c2c(c3ccccc3n2C)-c2ccccc2CO[C@@H]1CN(C)C(=O)[C@@H](Cc1ccccc1)N(C)C | 1.07 ± 0.11 | 
Cc1ccc(S(=O)(=O)N(C)C[C@H]2Oc3cc(C#CC4CCCC4)ccc3S(=O)(=O)N([C@@H](C)CO)C[C@H]2C)cc1 | 0.713 ± 0.03 | 
C[C@@H](NC(=O)C[C@H]1C=C[C@@H](NS(=O)(=O)c2cccc(F)c2)[C@H](CO)O1)c1ccccc1 | 1.17 ± 0.04 | 
Cc1noc(C)c1NC(=O)N1C[C@@H](O)COC[C@H]2O[C@@H](CC(=O)N[C@@H]3CCN(Cc4ccccc4)C3)CC[C@@H]21 | 0.994 ± 0.052 | 
COc1cccc(-c2ccc3c(c2)[C@@H]2[C@@H](CCN2S(=O)(=O)c2cn(C)cn2)[C@@H](CO)N3)c1 | 0.97 ± 0.14 | 
COc1ccc(S(=O)(=O)N(C)C[C@@H]2Oc3ccc(NC(=O)Nc4ccc(C(F)(F)F)cc4)cc3C(=O)N([C@H](C)CO)C[C@H]2C)cc1 | 0.957 ± 0.08 | 
C[C@H]1CN([C@@H](C)CO)C(=O)c2c(c3ccccc3n2C)-c2ccccc2CO[C@H]1CN(C)S(=O)(=O)c1ccc(C(F)(F)F)cc1 |  | 0.705 ± 0.04
COc1cccc(S(=O)(=O)N2CCCCN3[C@@H](CO)[C@H](c4ccc(C#CCC(C)C)cc4)[C@@H]3C2)c1 | 1.01 ± 0.053 | 
COc1ccc(-c2ccc([C@H]3[C@H]4CNC[C@@H]3N4S(=O)(=O)c3cn(C)cn3)cc2)cc1 | 1.0563 ± 0.00097 | 
O=C(c1cccc(F)c1)N1CC(=O)N2[C@H](CO)[C@H](c3ccc(-c4cccnc4)cc3)[C@H]2C1 |  | 0.771 ± 0.058
COc1ccc(S(=O)(=O)Nc2ccc3c(c2)CC(=O)N([C@H](C)CO)C[C@@H](C)[C@H](CN(C)Cc2ccc(C(=O)Nc4ccccc4N)cc2)O3)cc1 | 0.966 ± 0.1 | 
C[C@H]1CN([C@@H](C)CO)C(=O)c2cc(C#Cc3ccccc3)cnc2O[C@H]1CN(C)C(=O)c1ccccc1 | 0.572 ± 0.14 | 
C[C@H]1CN([C@@H](C)CO)C(=O)c2ccccc2-c2ccccc2CO[C@H]1CN(C)Cc1cccc(C(=O)O)c1 | 0.958 ± 0.034 | 
COc1ccc(S(=O)(=O)Nc2ccc3c(c2)C(=O)N([C@@H](C)CO)C[C@@H](C)[C@@H](CN(C)S(=O)(=O)c2ccc(Cl)cc2)OCCCC[C@H](C)O3)cc1 | 0.911 ± 0.031 | 
CCCNC(=O)N1CC(=O)N2[C@H](CO)[C@H](c3ccc(C#Cc4cccc(OC)c4)cc3)[C@@H]2C1 | 1.02 ± 0.062 | 
O=C(CCN1CCCCC1)N[C@H]1CC[C@@H](CCn2cc(-c3cccc(F)c3)nn2)O[C@H]1CO | 1.07 ± 0.038 | 
COc1ccc2c3c([C@H](CO)NC[C@]33CN(Cc4ccc(F)cc4)C3)n(C)c2c1 | 0.841 ± 0.014 | 
C[C@H]1CN([C@@H](C)CO)C(=O)c2cc(N(C)C)ccc2O[C@@H]1CN(C)CC1CCCCC1 | 1.01 ± 0.12 | 
COc1ccc(S(=O)(=O)Nc2ccc3c(c2)[C@H]2C[C@H](CC(=O)N(C)C)O[C@@H](CO)[C@H]2O3)cc1 | 1.11 ± 0.014 | 
Cc1noc(C)c1S(=O)(=O)Nc1ccc2c(c1)CC(=O)N([C@H](C)CO)C[C@H](C)[C@H](CN(C)Cc1ccc(Oc3ccccc3)cc1)O2 | 0.981 ± 0.01 | 
O=C(C[C@H]1C[C@@H]2c3cc(NC(=O)Nc4ccccc4)ccc3O[C@@H]2[C@H](CO)O1)NCc1ccccc1 | 1.06 ± 0.03 | 
COc1cccc(-c2ccc([C@H]3[C@H]4CNC[C@@H]3N4CC3CCCCC3)cc2)c1 | 0.963 ± 0.029 | 
